According to the supplement of paper PMC6607015:
Where a name gives a salt, the structure may show the parent alone.

What was measured:
Conditions in all cases: compound concentration in added solution (µM; 5 µl added to 20 µl cells): 10; 18 h
A431 [1] = assay: LBPA endosome anti-LBPA integrated intensity (sum per cell), Z-score; higher = more LBPA staining
Method in brief: (§1)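 HeLa MZ or A431 cells (3,500/well in 20 µl) were seeded onto 5 µl of 10 µM compound solution in duplicate 384-well imaging plates, incubated 18 h, then fixed in 4% PFA. Cells were stained with 6C4 anti-LBPA antibody, filipin, propidium iodide and CellTracker green, and four 20× images were taken per well. MetaXpress segmentation gave per-cell integrated LBPA or filipin intensity, either whole-cell or within LBPA endosomes. Values are Z-scores normalised in AcuityXpress.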

HeLa MZ [2] = assay: as above
Method in brief: as §1

A431 [3] = assay: whole-cell filipin (free cholesterol) integrated intensity, Z-score; higher = more cholesterol staining
Method in brief: as §1

HeLa MZ [4] = assay: as above
Method in brief: as §1

A431 [5] = assay: filipin (cholesterol) integrated intensity within LBPA endosomes, Z-score; higher = more cholesterol in LBPA endosomes
Method in brief: as §1

HeLa MZ [6] = assay: as above
Method in brief: as §1

| Compound | LBPA endosome anti-LBPA integrated intensity (z-score) (A431 [1]) | LBPA endosome anti-LBPA integrated intensity (z-score) (HeLa MZ [2]) | whole-cell filipin (z-score) (A431 [3]) | whole-cell filipin (z-score) (HeLa MZ [4]) | filipin (z-score) (A431 [5]) | filipin (z-score) (HeLa MZ [6]) |
| --- | --- | --- | --- | --- | --- | --- |
| C[N+](C)(C)CCCCCCCCCC[N+](C)(C)C [Decamethonium bromide] | -0.547 | -1.08 | 0.0371 | 0.872 | -0.372 | -0.446 |
| O=[N+]([O-])c1cc([As](=O)(O)O)ccc1O [Roxarsone] | -0.422 | -1.01 | 0.39 | 0.562 | -0.281 | -0.327 |
| CC(O)(CS(=O)(=O)c1ccc(F)cc1)C(=O)Nc1ccc(C#N)c(C(F)(F)F)c1 (configuration not stated) [Bicalutamide] | -0.376 | -0.104 | -0.0253 | 0.26 | -0.405 | -0.188 |
| CC(=O)OCC1=C(C(=O)O)N2C(=O)[C@@H](N)[C@H]2SC1 [Cephalosporanic acid, 7-amino] | -0.605 | -1.08 | -0.806 | -0.877 | -0.581 | -0.604 |
| CC(=O)OC1CN2CCC1CC2 (configuration not stated) [Aceclidine Hydrochloride] | -0.622 | -1.07 | -0.642 | 0.0664 | -0.61 | -0.54 |
| C[C@]12CC[C@H]3[C@@H](CCC4=CC(=O)CC[C@@H]43)[C@@H]1CC[C@@H]2O [Nandrolone] | -0.352 | 0.296 | -0.14 | -0.437 | -0.296 | -0.508 |
| CC(Cc1ccc(O)cc1)NCC(O)c1cc(O)cc(O)c1 (configuration not stated) [Fenoterol hydrobromide] | -0.386 | 0.00712 | -0.429 | -0.631 | -0.574 | -0.584 |
| COc1ccc(C(CN(C)C)C2(O)CCCCC2)cc1 (configuration not stated) [Venlafaxine] | -0.375 | 0.627 | -0.148 | -0.294 | -0.383 | -0.283 |
| CC(C)[N+](C)(CCC(C(N)=O)(c1ccccc1)c1ccccc1)C(C)C [Isopropamide iodide] | -0.212 | 0.0469 | 0.00888 | -0.577 | -0.389 | -0.451 |
| CNCC(O)c1ccc(O)cc1 (racemic) [(+,-)-Synephrine] | -0.271 | -0.444 | 0.673 | -0.00115 | -0.481 | -0.576 |
| CN1C[C@H](C(=O)N[C@]2(C)O[C@@]3(O)[C@@H]4CCCN4C(=O)[C@H](Cc4ccccc4)N3C2=O)C[C@@H]2c3cccc4[nH]cc(c34)C[C@H]21 [Dihydroergotamine tartrate] | 2.74 | 2.55 | 1.06 | 0.225 | 1.48 | 1.1 |
| CCC(=O)O[C@H]1CC[C@H]2[C@@H]3CCC4=CC(=O)CC[C@]4(C)[C@H]3CC[C@]12C [Testosterone propionate] | -0.618 | -0.712 | -0.907 | -0.813 | -0.502 | -0.546 |
